Measurements reported in ChEMBL document CHEMBL1201862, “PubChem BioAssay data set” (2004).
The campaign covered roughly 56,000 […]. About 2,300 (4.1%) were called active. No stated cut-off is given here; in the data, active = GI50 up to about 1.1 µM and inactive = higher. A selection follows. Results with a measured potency or affinity are listed apart.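 Test compounds were applied to cells in 96-well plates for 48 hours at 5 doses. GI50: concentration for 50% inhibition of growth.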

The substances below were run on TK-10 (assay: NCI tumour cell line growth inhibition, 48 h).

Substance	GI50
[Bis(aminomethyl)ethylmethylsilane]tetrachloroplatinum(IV), CHEMBL2146192	13.1 µM
[Bis(aminomethyl)tetramethylenesilane]dichloropaltinum(II), CHEMBL2146205	32.2 µM
[Bis(aminomethyl)dimethylsilane]tetrachloroplatinum(IV), CHEMBL2146190	9.48 µM
[Bis(aminomethyl)diethylsilane]tetrachloroplatinum(IV), CHEMBL2146203	13.4 µM
mu-(1,7-nanodiamine-N,N')bis-(cis-aminedichloroplatimum (II)), CHEMBL2146215	62.8 µM
[Bis(aminomethyl)pentamethylenesilane]tetrachloropaltinum(IV), CHEMBL2146204	17.1 µM
[Bis(aminomethyl)dimethylsilane]dichloroplatinum (II), CHEMBL2146201	24.6 µM
cis-Bis[[(trimethylsilyl)methyl]amino]tetrachloroplatinum(IV), CHEMBL2146191	13.2 µM
CISPLATIN, CHEMBL11359	6.64 µM
[Bis(aminomethyl)tetramethylenesilane]tetrachloropaltinum(IV), CHEMBL2146189	9.91 µM
[Bis(aminomethyl)pentamethylenesilane]dichloropaltinum(II), CHEMBL2146202	12.7 µM
